{
  "source": "ChEMBL document CHEMBL1201862",
  "about": "“PubChem BioAssay data set” (2004)",
  "assay_in_all_cases": "NCI tumour cell line growth inhibition, 48 h",
  "key": {"DLD-1": {"test_system": "DLD-1"}, "HOP-18": {"test_system": "HOP-18"}, "KM-20L2": {"test_system": "KM-20L2"}, "LXFL 529": {"test_system": "LXFL 529"}, "RXF 631": {"test_system": "RXF 631"}, "XF498": {"test_system": "XF498"}, "DMS-273": {"test_system": "DMS-273"}, "SNB-78": {"test_system": "SNB-78"}},
  "note": "Results with a measured potency or affinity are listed apart. These assays gave more results; the selection is not random.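 Values below derive from 48-hour exposures of cells grown in 96-well plates, with endpoints linearly interpolated between the two concentrations bracketing the appropriate inhibition level. Abbreviation: GI50, concentration required for 50% inhibition of growth.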",
  "data": [
    {"substance": "[Bis(aminomethyl)tetramethylenesilane]tetrachloropaltinum(IV), CHEMBL2146189", "values": [
      {"measurement": "GI50", "setting": "DLD-1", "value": 11.8, "unit": "µM"},
      {"measurement": "GI50", "setting": "HOP-18", "value": 24.3, "unit": "µM"},
      {"measurement": "GI50", "setting": "KM-20L2", "value": 2.99, "unit": "µM"},
      {"measurement": "GI50", "setting": "LXFL 529", "value": 12.2, "unit": "µM"},
      {"measurement": "GI50", "setting": "RXF 631", "value": 7.26, "unit": "µM"},
      {"measurement": "GI50", "setting": "XF498", "value": 3.56, "unit": "µM"}
    ]},
    {"substance": "cis-Bis[[(trimethylsilyl)methyl]amino]tetrachloroplatinum(IV), CHEMBL2146191", "values": [
      {"measurement": "GI50", "setting": "DMS-273", "value": 12.1, "unit": "µM"},
      {"measurement": "GI50", "setting": "LXFL 529", "value": 2.15, "unit": "µM"},
      {"measurement": "GI50", "setting": "RXF 631", "value": 3.41, "unit": "µM"},
      {"measurement": "GI50", "setting": "SNB-78", "value": 7.36, "unit": "µM"},
      {"measurement": "GI50", "setting": "XF498", "value": 11, "unit": "µM"}
    ]},
    {"substance": "[Bis(aminomethyl)diethylsilane]tetrachloroplatinum(IV), CHEMBL2146203", "values": [
      {"measurement": "GI50", "setting": "DLD-1", "value": 8.65, "unit": "µM"},
      {"measurement": "GI50", "setting": "HOP-18", "value": 13, "unit": "µM"},
      {"measurement": "GI50", "setting": "KM-20L2", "value": 1.45, "unit": "µM"},
      {"measurement": "GI50", "setting": "LXFL 529", "value": 4.34, "unit": "µM"},
      {"measurement": "GI50", "setting": "RXF 631", "value": 4.21, "unit": "µM"},
      {"measurement": "GI50", "setting": "XF498", "value": 2.77, "unit": "µM"}
    ]},
    {"substance": "[Bis(aminomethyl)pentamethylenesilane]dichloropaltinum(II), CHEMBL2146202", "values": [
      {"measurement": "GI50", "setting": "DLD-1", "value": 31.1, "unit": "µM"},
      {"measurement": "GI50", "setting": "HOP-18", "value": 37.7, "unit": "µM"},
      {"measurement": "GI50", "setting": "KM-20L2", "value": 12.2, "unit": "µM"},
      {"measurement": "GI50", "setting": "LXFL 529", "value": 12.9, "unit": "µM"},
      {"measurement": "GI50", "setting": "RXF 631", "value": 18.4, "unit": "µM"},
      {"measurement": "GI50", "setting": "XF498", "value": 11.5, "unit": "µM"}
    ]},
    {"substance": "mu-(1,7-nanodiamine-N,N')bis-(cis-aminedichloroplatimum (II)), CHEMBL2146215", "values": [
      {"measurement": "GI50", "setting": "DLD-1", "value": 36.2, "unit": "µM"},
      {"measurement": "GI50", "setting": "DMS-273", "value": 4.54, "unit": "µM"},
      {"measurement": "GI50", "setting": "HOP-18", "value": 84.1, "unit": "µM"},
      {"measurement": "GI50", "setting": "KM-20L2", "value": 35.9, "unit": "µM"},
      {"measurement": "GI50", "setting": "LXFL 529", "value": 46.2, "unit": "µM"},
      {"measurement": "GI50", "setting": "RXF 631", "value": 47.2, "unit": "µM"},
      {"measurement": "GI50", "setting": "SNB-78", "value": 48.8, "unit": "µM"}
    ]},
    {"substance": "CISPLATIN, CHEMBL11359", "values": [
      {"measurement": "GI50", "setting": "DLD-1", "value": 6.03, "unit": "µM"},
      {"measurement": "GI50", "setting": "HOP-18", "value": 7.71, "unit": "µM"},
      {"measurement": "GI50", "setting": "KM-20L2", "value": 7.48, "unit": "µM"},
      {"measurement": "GI50", "setting": "LXFL 529", "value": 4.83, "unit": "µM"},
      {"measurement": "GI50", "setting": "SNB-78", "value": 1.49, "unit": "µM"}
    ]},
    {"substance": "[Bis(aminomethyl)dimethylsilane]dichloroplatinum (II), CHEMBL2146201", "values": [
      {"measurement": "GI50", "setting": "DMS-273", "value": 5.62, "unit": "µM"},
      {"measurement": "GI50", "setting": "LXFL 529", "value": 44.2, "unit": "µM"},
      {"measurement": "GI50", "setting": "RXF 631", "value": "> 100", "unit": "µM"},
      {"measurement": "GI50", "setting": "SNB-78", "value": 16.7, "unit": "µM"},
      {"measurement": "GI50", "setting": "XF498", "value": 17.2, "unit": "µM"}
    ]},
    {"substance": "[Bis(aminomethyl)ethylmethylsilane]tetrachloroplatinum(IV), CHEMBL2146192", "values": [
      {"measurement": "GI50", "setting": "DMS-273", "value": 0.587, "unit": "µM"},
      {"measurement": "GI50", "setting": "LXFL 529", "value": 6.22, "unit": "µM"},
      {"measurement": "GI50", "setting": "RXF 631", "value": 14.3, "unit": "µM"},
      {"measurement": "GI50", "setting": "SNB-78", "value": 3.35, "unit": "µM"},
      {"measurement": "GI50", "setting": "XF498", "value": 4.22, "unit": "µM"}
    ]},
    {"substance": "[Bis(aminomethyl)pentamethylenesilane]tetrachloropaltinum(IV), CHEMBL2146204", "values": [
      {"measurement": "GI50", "setting": "DLD-1", "value": 4.58, "unit": "µM"},
      {"measurement": "GI50", "setting": "HOP-18", "value": 42.6, "unit": "µM"},
      {"measurement": "GI50", "setting": "KM-20L2", "value": 3.14, "unit": "µM"},
      {"measurement": "GI50", "setting": "LXFL 529", "value": 4.97, "unit": "µM"},
      {"measurement": "GI50", "setting": "RXF 631", "value": 4.63, "unit": "µM"},
      {"measurement": "GI50", "setting": "XF498", "value": 2.86, "unit": "µM"}
    ]},
    {"substance": "[Bis(aminomethyl)dimethylsilane]tetrachloroplatinum(IV), CHEMBL2146190", "values": [
      {"measurement": "GI50", "setting": "DLD-1", "value": 12.8, "unit": "µM"},
      {"measurement": "GI50", "setting": "DMS-273", "value": 1.02, "unit": "µM"},
      {"measurement": "GI50", "setting": "KM-20L2", "value": 3.58, "unit": "µM"},
      {"measurement": "GI50", "setting": "LXFL 529", "value": 14.2, "unit": "µM"},
      {"measurement": "GI50", "setting": "RXF 631", "value": 34.9, "unit": "µM"},
      {"measurement": "GI50", "setting": "SNB-78", "value": 3.22, "unit": "µM"},
      {"measurement": "GI50", "setting": "XF498", "value": 2.9, "unit": "µM"}
    ]},
    {"substance": "[Bis(aminomethyl)tetramethylenesilane]dichloropaltinum(II), CHEMBL2146205", "values": [
      {"measurement": "GI50", "setting": "DLD-1", "value": 39.1, "unit": "µM"},
      {"measurement": "GI50", "setting": "DMS-273", "value": 14.6, "unit": "µM"},
      {"measurement": "GI50", "setting": "HOP-18", "value": 43.5, "unit": "µM"},
      {"measurement": "GI50", "setting": "KM-20L2", "value": 24.4, "unit": "µM"},
      {"measurement": "GI50", "setting": "LXFL 529", "value": 27.4, "unit": "µM"},
      {"measurement": "GI50", "setting": "RXF 631", "value": 49.3, "unit": "µM"},
      {"measurement": "GI50", "setting": "XF498", "value": 28, "unit": "µM"}
    ]}
  ]
}
